ERa coact inh: blocks coactivator binding to human estrogen receptor alpha; P03372; TR-FRET ER-alpha LBD / SRC-1 peptide, estradiol-bound; inhibition, % at 25.6 µM; hit rate 1.7% among 86,000; in the data active means inhibition above about 50%;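 further: 0% = receptor plus peptide control and 100% = peptide only without receptor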
Target sequence (P03372 whole entry, looked up, the tested form may be a part): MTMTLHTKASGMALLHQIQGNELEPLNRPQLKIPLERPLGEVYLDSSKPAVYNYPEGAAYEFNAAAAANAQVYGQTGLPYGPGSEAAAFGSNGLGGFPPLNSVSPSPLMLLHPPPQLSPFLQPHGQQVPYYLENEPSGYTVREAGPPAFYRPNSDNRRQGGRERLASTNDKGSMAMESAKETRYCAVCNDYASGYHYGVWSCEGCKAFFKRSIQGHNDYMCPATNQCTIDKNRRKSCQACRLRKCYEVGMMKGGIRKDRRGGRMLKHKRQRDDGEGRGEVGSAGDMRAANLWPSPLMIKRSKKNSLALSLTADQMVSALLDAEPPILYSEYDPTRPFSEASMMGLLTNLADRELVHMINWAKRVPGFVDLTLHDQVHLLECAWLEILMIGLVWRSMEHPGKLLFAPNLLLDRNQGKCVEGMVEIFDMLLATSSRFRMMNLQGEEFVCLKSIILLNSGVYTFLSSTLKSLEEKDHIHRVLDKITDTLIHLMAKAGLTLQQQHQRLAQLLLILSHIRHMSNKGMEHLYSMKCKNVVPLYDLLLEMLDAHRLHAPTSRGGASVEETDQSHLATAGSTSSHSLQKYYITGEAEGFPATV
MRP resist rev: compounds reversing MRP-mediated drug resistance | differential viability (reversal), % at 10 µM | hit rate 0.04% among 85,000 | H69AR cells + 2 uM doxorubicin, CellTiter-Glo, 72 h;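 active means viability drop by adding the cancer drug above about 55%, with treated viability meeting a 40% cutoff, limit read from the data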;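 further: viability without doxorubicin minus viability with 2 µM doxorubicin for each compound; larger differential means the compound sensitizes cells more to doxorubicin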
ERb coact inh: ER-beta (human) coactivator binding inhibition; hit rate 1.3% among 86,000; inhibition, % at 25.6 µM; AID 633; TR-FRET ER-beta LBD / SRC1-Cy5 peptide binding; receptor agonist-loaded with 1 µM estradiol; Q92731;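 active means compounds whose percent inhibition of the receptor-coactivator binding signal exceeds about 50% in the single-dose screen, limit read from the data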;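 further: 0% = receptor plus peptide wells without compound and 100% = peptide-only wells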
ERa SRC1 pot: enhances coactivator binding to human estrogen receptor alpha. hit rate 1.3% among 86,000. P03372. coactivator binding (% of control), % at 25.6 µM. TR-FRET ERalpha-LBD/SRC-Cy5 coactivator binding, 2 h; 100 = basal binding, no effect; in the data active means activity above about 200%;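 further: binding measured in presence of low estradiol as agonist stimulus; 0% = peptide alone without receptor and 100% = receptor with peptide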
MRP-1 activ: activates MRP-1 | H69AR cells + doxorubicin, viability rescue, CellTiter-Glo | viability increase, % at 10 µM | hit rate 0.61% among 140,000;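 active means viability gain under doxorubicin at or above a set limit, the compound median plus 3 SD, cut at about 4.7% in these data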;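 further: MRP-1 overexpressing cells given doxorubicin 25 µM after compound pretreatment; 18-22 h compound pretreatment then 72 h with doxorubicin before readout; 0% = doxorubicin-only wells and 100% = vehicle-treated cells without doxorubicin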
Smad3 inh: inhibitors of human Smad3 transcription factor binding; TR-FRET Smad3/Dy647-FoxH1 peptide binding, europium anti-His; AID 630; inhibition, % at 25 µM; hit rate 0.29% among 88,000;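 active means compounds that reduce the energy-transfer binding signal between the protein and its labelled peptide by more than half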;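 further: 0% = Smad3 plus labelled peptide maximal FRET and 100% = peptide-only background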
* marks the source's active call; other numbers are inactive results; [ ] = dose if it differs, or a comment. Rows were chosen to be rich in hits. Some 2.9% of all compounds tested hit in one or more screens of this group.

For CCCCNC(=O)C(Cc1ccccc1)NS(=O)(=O)c1ccc2c(c1)c(=O)n(C)c(=O)n2C (centres undefined) the results were ERa coact inh 86*[fluorescence artefact?], MRP resist rev 8, ERb coact inh 12, ERa SRC1 pot 122, MRP-1 activ -1 and Smad3 inh -8.
For CN1CCN(c2nc(-c3cccs3)nc3ccccc23)CC1 the results were MRP-1 activ -1.
`CCOC(=O)CSc1nc2ccccc2c(=O)n1Cc1ccco1` gave ERa coact inh -3, MRP resist rev 20, ERb coact inh 15, ERa SRC1 pot 96, MRP-1 activ -3 and Smad3 inh -3.
For COc1ccc(CNC(=O)COC(=O)c2cc(-c3ccco3)nc3ccccc23)cc1 the results were ERa coact inh 87*[fluorescence artefact?], MRP resist rev -14, ERb coact inh 77*, ERa SRC1 pot 53, MRP-1 activ -2 and Smad3 inh -2.
Screening c1ccc(CO[C@H]2NCCN2Cc2ccccc2)cc1 returned Smad3 inh -13.
For CN(C)[C@H]1C(=O)C(C(=O)NCN2CCCC2)=C(O)[C@@]2(O)C(=O)C3=C(O)c4c(O)cccc4[C@](C)(O)[C@H]3C[C@H]12 the results were Smad3 inh 5.
`O=S(=O)(c1ccc(OCC(O)CN2CCc3ccccc3C2)cc1)N1CCOCC1` (centres undefined) gave ERa coact inh 2, MRP resist rev -2, ERb coact inh -4, ERa SRC1 pot 110, MRP-1 activ -2 and Smad3 inh -6.
Screening Oc1c(Cl)cc(CN(Cc2cc(Cl)c(O)c(Cl)c2)C2CCCCC2)cc1Cl returned Smad3 inh -3.
COC(=O)c1c(C)[nH]c(C(=O)COC(=O)Cc2ccc3c(c2)OCCO3)c1C was read as ERa coact inh -1, MRP resist rev -21, ERb coact inh 0, ERa SRC1 pot 260*[fluorescence artefact?], MRP-1 activ -1 and Smad3 inh 0.
For Cn1c(SCC(=O)Nc2sccc2C#N)nnc1-c1ccccc1 the results were ERa coact inh 53*, MRP resist rev 2, ERb coact inh 46, ERa SRC1 pot 29, MRP-1 activ -2 and Smad3 inh -6.
COc1ccc(C(=O)Nc2ccc(C)cc2C(=O)c2ccccc2)c(OC)c1 was read as MRP-1 activ 0.
CCCNCC1COc2ccccc2O1 (centres undefined) was read as ERa coact inh 84*[fluorescence artefact?], MRP resist rev 12, ERb coact inh 80*, ERa SRC1 pot 49, MRP-1 activ -2 and Smad3 inh 37.
CCOc1cc(N2CCOCC2)c(OCC)cc1NC(=O)COC(=O)c1ccccc1C was read as MRP-1 activ -3.
For O=C(Nc1ccc2c(c1)nc1n2CCSC1)c1ccco1 the results were ERa coact inh 80*, MRP resist rev 4, ERb coact inh 61*[fluorescence artefact?], ERa SRC1 pot 123, MRP-1 activ -1 and Smad3 inh 44.
For COc1cccc(-n2c(SCC(N)=O)nc3c([nH]c4ccccc43)c2=O)c1 the results were ERa coact inh 4, MRP resist rev -15, ERb coact inh -6, ERa SRC1 pot 633*[fluorescence artefact?], MRP-1 activ -3 and Smad3 inh 13.
Cc1ccc(SCC(=O)Nc2ccccc2C(=O)O)cc1 was read as ERa coact inh -3, MRP resist rev 9, ERb coact inh -1, ERa SRC1 pot 102, MRP-1 activ -1 and Smad3 inh 11.
O=C(O)CNC(=O)[C@H]1NC(C(F)(F)F)(C(F)(F)F)OC1(C(F)(F)F)C(F)(F)F was read as Smad3 inh -4.
`CCOc1ccc(-c2nnn(CC(=O)c3ccc4c(c3)OCCO4)n2)cc1OCC` gave ERa coact inh 13, MRP resist rev 0, ERb coact inh 26, ERa SRC1 pot 385*[fluorescence artefact?], MRP-1 activ 0 and Smad3 inh -2.
For COc1ccc(/C=N/Nc2cc(OC)ncn2)cc1 the results were MRP-1 activ 5.4*.
Screening COc1ccc(/C=c2\sc3nc(-c4ccccc4OC)nn3c2=O)c(OC)c1 returned MRP-1 activ -1.
For COc1cccc(OCc2nnc(SCC(=O)NCc3ccco3)n2CCc2ccccc2)c1 the results were ERa coact inh 57*, MRP resist rev 4, ERb coact inh 44, ERa SRC1 pot 174, MRP-1 activ -3 and Smad3 inh 3.
NC(=O)CSc1nc(-c2ccccc2Cl)ns1 was read as ERa coact inh 4, MRP resist rev 13, ERb coact inh -1, ERa SRC1 pot 106, MRP-1 activ -1 and Smad3 inh 3.
For COc1ccc(-c2c(C#N)c(C)nc3c2C(=O)c2ccccc2-3)cc1 the results were ERa coact inh 2, MRP resist rev 3, ERb coact inh 2, ERa SRC1 pot 373*, MRP-1 activ -2 and Smad3 inh -7.
`Cc1cccc(C(=O)c2cnc3ccccc3c2-c2ccccc2)c1` gave MRP-1 activ 5.0*.
Screening CCC(CC)C(=O)NCCc1cc2c(C)ccc(C)c2[nH]c1=O returned ERa coact inh 54*[fluorescence artefact?], MRP resist rev -9, ERb coact inh 2, ERa SRC1 pot 105 and Smad3 inh 5.
Cc1nc2ccccc2nc1-c1ccc(N=[N+]([O-])c2ccc(-c3nc4ccccc4nc3C)cc2)cc1 was read as Smad3 inh 16.
Screening C/C(=N\NC(=O)CCc1c[nH]c2ccccc12)c1cccc([N+](=O)[O-])c1 returned MRP-1 activ 7.9*.
Screening CC1=CC(C)(C)N(C(=O)CSc2nnc(N)s2)c2c(C)cc(C)cc21 returned MRP-1 activ -3.
CN1CCc2c(sc3c2C(=O)NC(c2cn(Cc4ccccc4)c4ccccc24)N3)C1 (centres undefined) was read as ERa coact inh 90*[fluorescence artefact?], MRP resist rev -10, ERb coact inh 64*[fluorescence artefact?], ERa SRC1 pot 14, MRP-1 activ -5 and Smad3 inh 0.
COc1cccc(-c2csc(NC(=O)Oc3ccccc3)n2)c1 was read as MRP-1 activ 7.5*.
`CC(C)(N)C(=O)N[C@@H]1C(=O)N2[C@H]1SC(C)(C)[C@H]2C(=O)O` gave Smad3 inh 4.
`N=C(N)SCCSC(=N)N` gave Smad3 inh 68*.
CC1(C)Cc2c(ccc3ccccc23)/C(=C/C(=O)N2CCCCC2)N1 was read as ERa coact inh 1, MRP resist rev 8, ERb coact inh 1, ERa SRC1 pot 134, MRP-1 activ -2 and Smad3 inh -4.
For COc1ccc(Nc2nc(C)nc3c2nnn3Cc2ccccc2)cc1OC the results were ERa coact inh -5, MRP resist rev -4, ERb coact inh -7, ERa SRC1 pot 109, MRP-1 activ -1 and Smad3 inh 6.
`O=C(Nc1ccc2c(c1)nc1n2CCOC1)c1ccco1` gave ERa coact inh 2, MRP resist rev 5, ERb coact inh -12, ERa SRC1 pot 122, MRP-1 activ 0 and Smad3 inh -4.

Bioassay records: PubChem BioAssay, several laboratories
